This is an account of results in PubChem BioAssay AID1566 (Sanford-Burnham Center for Chemical Genomics, 2009).

The term inhibition denotes the change of the read-out against control, counted positive when it falls.

Structures are written as SMILES. Hit rate of the full screen: of about 290,000 compounds, about 1,800 (0.62%) were called active. Many of the other results were omitted from the sample, so actives are more common in it than they were. A number with no mark means an inactive call. No stated cut-off is given here; in the data, active means inhibition above about 50%; inactive means the rest.

A short description of the test: inhibition of NOD2-driven NF-kB reporter – cell-based, luminescence, uHTS, HEK293 (AID 1566). The settings on record: HEK293 NOD2/NF-kB luciferase reporter, at 4 µM, hits give high values.
For `O=C1CCCCC1Sc1nnc(-c2ccc3c(c2)OCO3)o1` (stereo unspecified), the inhibition was 71.3% (active).
Then `Cc1cc(=O)[nH]c(SCc2ccc(Cl)cc2Cl)n1`, with 4.6%; and `Clc1ccc(/C=N/Nc2nnc(-c3ncc[nH]3)c3ccccc23)cc1`, with -40.1%.
The figure for `CC(C)Cc1nc(N2CCN(C(=O)c3ccco3)CC2)c(C#N)c2c1CCCC2` is 23.8%; for `CCC(C(=O)NC1CCCC1)N(C(=O)Cn1nnc(-c2ccc(C)o2)n1)c1cccc(O)c1` (stereo unspecified) it is 8.2%; for `COC(=O)C1CCN(C(=O)Cc2ccc(Br)cc2)CC1` it is -8.4%.
Then `O=C1OCCC1Sc1nnc(-c2ccc3c(c2)OCO3)o1` (stereo unspecified), with 28%.
On to `Cc1ccc(OC(=O)COc2ccccc2C)c(-n2nc3ccccc3n2)c1`, for which the inhibition is 3%.
Take `C=CCSc1nc2ccccc2n1Cc1nnc(-c2cccs2)o1`: the inhibition was 8.9%.
Then `CCCCn1c(SCC(=O)N2CCC(C)CC2)nc2ccsc2c1=O`, with -2.9%.
As for `O=C(Nc1c(F)cc(F)cc1Br)c1cccnc1`, the inhibition is -9.2%.
On to `CCCCCc1ccc(-c2ccc(/C=C/C(=O)O)cc2)nc1`, for which the inhibition was -82.7%.
Then `CCOC(=O)N1CCN(C(=O)C2CCCN(c3ncnc4c3nc3n4CCCCC3)C2)CC1` (stereo unspecified), with 7.5%.
The figure for `O=C(c1ccco1)N1CCCC(c2nc3c(nnn3Cc3c(Cl)cccc3Cl)c(=O)[nH]2)C1` (stereo unspecified) is -43.2%; for `Fc1ccc2nc(Nc3nc4c(F)cc(F)cc4s3)sc2c1` it is -36.7%; for `CCOC(=O)c1c(C)[nH]c(C)c1C(=O)CSc1nc2ccccc2c(=O)n1-c1ccc(F)cc1` it is -3.4%.
For the molecule `COc1ccccc1NS(=O)(=O)c1cc(NC(=O)c2cc3ccccc3oc2=O)ccc1C`, the inhibition was -25.3%.
The figure for `O=C(CCC(=O)N1CCc2ccccc21)Nc1ccccc1` is 12.5%.
For the molecule `Cc1ccc(OCc2cc(C(=O)N3CCN(C)C[C@@H]3c3ccccc3)no2)cc1C`, the inhibition is -27.5%.
Then `C/C(=N\NC(N)=S)C1=CCC2C3CC[C@H]4CC(O)CC[C@]4(C)C3CC[C@]12C` (stereo partly specified), with 54.6% (active); and `O=C(CN(Cc1cccs1)C(=O)CNS(=O)(=O)c1ccccc1)NC1CCCC1`, with 9.3%; and `CCOc1ccc(S(=O)(=O)N2CCC(C(=O)N3CCCC3)CC2)cc1C`, with 24.6%.
As for `O=C(NC1CCCCC1)C1CN(S(=O)(=O)c2ccccc2)CCN1S(=O)(=O)c1ccccc1` (stereo unspecified), the inhibition is 20.9%.
Then `O=C(Nc1ccc(N2CCOCC2)cc1)Nc1cnsn1`, with -3.9%.
Regarding `O=C(CSc1nnnn1C1CCCCC1)NNC(=O)c1ccco1`, the inhibition was 5.4%.
`CC(C(=O)NCc1ccccc1)N1CCN(c2ccc(F)cc2)CC1` (stereo unspecified): the inhibition is 5.1%.
With `COc1ccc(S(=O)(=O)N(C)C(C)CCc2ccco2)cc1` (stereo unspecified), the inhibition is -3.3%.
Then `Cc1cnc(C(=O)Nc2ccc(N3CCOCC3)cc2)cn1`, with -3.6%; and `O=C(O)c1ccc(-n2c(/C=C/c3ccccc3)nc3ccccc3c2=O)cc1`, with -19.9%.
Then `S=C(Nc1cc(Cl)ccc1Cl)Nn1cnnc1`, with 16.1%; and `COc1cc(C(=O)Nc2scc(-c3ccc(C)cc3)c2C(=O)O)cc(OC)c1OC`, with 42.9%.
With `Cc1cc(C)c(C#N)c(SCc2nnc(-c3ccccc3[N+](=O)[O-])o2)n1`, the inhibition was -197%.
The figure for `O=c1c2ccccc2cnn1CCOc1ccccc1` is 60.4% (active); for `C(=N\Nc1nc2ccccc2[nH]1)/c1ccc2c(c1)OCCO2` it is -126%.
Then `NC(=O)c1cc([N+](=O)[O-])ccc1NCCN1C(=O)c2ccc(C(=O)O)cc2C1=O`, with 17.5%.
The figure for `COc1ccccc1CNC(=O)N1CCN(c2ccccc2Cl)CC1` is 4%; for `CCCn1c(=O)c(Cc2ccccc2)c(O)c2ccccc21` it is 6.4%.
For `Nc1nc(Nc2cccc(Cl)c2)nc(NCCO)c1[N+](=O)[O-]`, the inhibition is 15.3%.
As for `O=C(NCC1CCCN(C(=O)NCc2ccccc2)C1)c1ccc2c(c1)OCO2` (stereo unspecified), the inhibition is -0.6%.
Consider `COc1ccccc1OCCCOc1ccc(/C=C2\SC(=O)NC2=O)cc1OC`, for which the inhibition is 32%.
In the case of `O=C(O)c1cccc(Cn2c(Cl)c(/C=N/Nc3ccccc3)sc2=O)c1`, the inhibition was 14.5%.
The figure for `Cc1ccc(-c2csc(N3CCN(CCCn4c(C(F)(F)F)nc5ccccc54)CC3)n2)cc1` is 19.9%.
As for `COc1ccc(C(CC(=O)N2CCCC2)C(C)C)cc1` (stereo unspecified), the inhibition was -6.1%.
As for `O=C(O)c1ccccc1C(=O)Nc1ccc(Oc2cccc3ccccc23)cc1`, the inhibition was 61.3% (active).
The figure for `CC1Cc2ccccc2N1c1ncnc(N)c1[N+](=O)[O-]` (stereo unspecified) is 82.8% (active); for `COc1ccc(N(C)C(=O)c2cnc(N3CCN(c4ncccn4)CC3)c3ccccc23)cc1` it is 14.7%; for `CN1C/C(=C/c2cccnc2)C(=O)/C(=C/c2cccnc2)C1` it is 10.1%.
Take `CN(C)Cc1c(O)ccc2c(-c3ccccc3)cc(=O)oc12`: the inhibition was 1.4%.
Then `CCOc1ccccc1-c1cc(C(=O)N/N=C/c2ccc(O)c(OC)c2)c2ccccc2n1`, with -16.4%; and `CCOC(=O)CNC(=S)N(CCCN1CCN(C)CC1)Cc1cccs1`, with -1.4%; and `CCC(C)(C)c1ccc(OCCCC[n+]2ccccc2)c(C(C)(C)CC)c1`, with 12%.
The figure for `C=C(C)COc1ccc2c(C)c(CC(=O)N3C[C@H]4C[C@@H](C3)c3cccc(=O)n3C4)c(=O)oc2c1C` is 51.9% (active).
Then `COc1ccc(N2C(N)=NC(N)=NC2(C)C)cc1`, with -2.7%; and `CC1CCCN(C(=O)c2nn(C)c3c2CSc2ccccc2-3)C1` (stereo unspecified), with 8%; and `CC(=O)N/C(=C\c1ccc2c(c1)OCO2)C(=O)NC(C(=O)O)c1ccccc1` (stereo unspecified), with 19.8%.
`Cc1ccc(NC(=O)C2CCN(S(=O)(=O)c3ccc4c(c3)NC(=O)C(C)S4)CC2)cc1C` (stereo unspecified): the inhibition was 16.5%.
Then `Cc1nc2ccccc2c(=O)n1N`, with -3.2%.
Then `Cc1ccc(NC(=O)C2SC(=Nc3ccccc3)C(C(=O)Nc3ccc(Cl)cc3)=C2N)cc1` (stereo unspecified), with -14.9%; and `Cc1ccc(Oc2nc3ccccn3c(=O)c2/C=C(\C#N)C(=O)NC2CCS(=O)(=O)C2)c(C)c1` (stereo unspecified), with 0.4%; and `Cc1ccc(-c2nc(-c3ccccn3)no2)cc1`, with 84.3% (active).
Regarding `O=C(Nc1ccc(N2CCCCCC2)cc1)c1ccccc1Cl`, the inhibition was -104%.
Take `CCOc1ccc(S(=O)(=O)Nc2ccc(C(=O)NCC(c3ccccc3)N(C)C)cc2)cc1` (stereo unspecified): the inhibition was 7.3%.
Take `Cc1[nH]c2ccc(C(=O)N3CCCCC3)cc2c1C`: the inhibition was -56%.
Then `O=C(NN1CCOCC1)c1ccc(S(=O)(=O)N2CCCCC2)cc1`, with 4.3%.
As for `COc1cc(C(O)P(=O)(OC2CCCCC2)c2ccc(N(C)C)cc2)cc(OC)c1OC` (stereo unspecified), the inhibition is 0.5%.
As to `O=C(C1=C(O)C(=O)N(c2nccs2)C1c1ccccc1)c1cc2ccccc2o1` (stereo unspecified), the inhibition is -20.5%.
Then `N#Cc1ccccc1COc1ccc(/C=C/C(=O)O)cc1`, with 64.4% (active); and `CS(=O)(=O)Nc1ccccc1C(=O)NCCSCc1ccccc1`, with -4.8%; and `COc1ccc(C(=O)N/N=C/c2c(CO)cnc(C)c2O)cc1`, with -27.8%.
Take `COc1ccc(S(=O)(=O)N/N=C\c2ccc([N+](=O)[O-])o2)c(OC)c1`: the inhibition was 52.1% (active).
With `Cc1cc(=O)[nH]c(SCC(=O)Nc2ccnc3ccccc23)n1`, the inhibition is 26.4%.
The figure for `Cc1ccc(CSC2=NCCN2C(=O)c2ccc(S(=O)(=O)N(C)C)cc2)cc1` is -5%; for `CC(=O)CCSc1ncnc2sc(-c3ccccc3)cc12` it is -124%.
The figure for `Cc1n(Cc2ccccc2)c2ccccc2[n+]1Cc1ccccc1` is 22%.
The figure for `Cc1cc(NC(=O)CSc2ncnc3ccccc23)no1` is 20%.
Turning to `CCCCC(CC)CNC(=O)c1cc2ccccc2c(=O)o1` (stereo unspecified), the inhibition is 9.7%.
The figure for `c1cc2c(cc1C1=NNC(=NC3CC3)SC1)OCCO2` is 85.7% (active); for `COc1cccc(CNC(=O)C2CCC(=O)N(C3CC3)C2)c1OC` (stereo unspecified) it is -2.5%.
The figure for `O=S(=O)(Nc1ccc(N2CCOCC2)cc1)c1ccc(F)cc1F` is -1.9%.
Turning to `Cc1ccc(-c2nc3n(n2)Cc2ccccc2-3)cc1`, the inhibition was -79.2%.
Turning to `COc1cc(C(=O)NCc2ccncc2)cc(OC)c1OC`, the inhibition is 10.3%.
The figure for `CN(C)CCNC(=S)NC1CCCCC1` is 8.6%; for `COc1cccc(CN2C(=O)C(C)N(C(=O)c3c(F)cccc3F)c3ccccc32)c1` (stereo unspecified) it is 45.6%; for `O=Nc1c2cc(-c3ccccc3)[nH]nc-2c2ccccc12` it is -167%.
The figure for `CC(C)(C)C(=O)C[n+]1cccc(C(N)=O)c1` is 12.8%.
The figure for `CCC1C/C(=C\c2cccnc2)C(=O)/C(=C/c2cccnc2)C1` (stereo unspecified) is 94.6% (active).
As to `CCOc1ccc(C(=O)CSCC(=O)O)cc1`, the inhibition was 6.2%.
The figure for `CCc1c(C)sc(NC(=O)c2cc(-c3ccc(O)cc3)on2)c1C#N` is 50.7% (active); for `Cc1cc(C(=O)N/N=C/c2ccc([N+](=O)[O-])o2)c(C)o1` it is 35.5%; for `CCc1noc(C)c1C(=O)OCC(=O)NC(=O)c1ccccc1` it is 2.8%.
Turning to `O=C(COC(=O)/C(=C/c1cccs1)c1cccs1)NC(c1ccccc1)c1ccccc1`, the inhibition was -12.9%.
